The results in this text go back to PubChem BioAssay.

Several values for one entry are separate records, joined by “and”; a condition that tells them apart may be missing. Equal entries are not always repeated. A number with no mark means an inactive call. Activity calls are given as the source filed them.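 How the source made its calls: active means z-score of at least 1.8 in each of two replicates, scored against plate mean and spread of sample wells; inactive means the rest.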

The assay is described as follows: viability rescue of complex I mutant cybrids, primary screen, cell-based, galactose medium, ATP luminescence (AID 1645843).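 Further: positive z means more ATP and so rescue of galactose-driven cybrid death.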 The following applies: complex I mutant cybrid cells, 72 h, active compounds read high.
As to `N#C/C(=C\c1ccc(O)c(O)c1)C(=O)c1ccc(O)c(O)c1`, the z-score was -0.355.
For `Oc1ccc(Cn2cc[nH]c2=S)cc1` the value was 0.15.
For `CNc1ncnc2c1ncn2[C@H]1C[C@H](OP(=O)(O)O)[C@@H](COP(=O)(O)O)O1` the value was 0.465; for `Cc1nc(N=Nc2cc(S(=O)(=O)O)c3cc([N+](=O)[O-])cc(S(=O)(=O)O)c3c2)c(COP(=O)(O)O)c(C=O)c1O`, 1.9 (active).
Next, `COc1c(N2CC3CCCNC3C2)c(F)cc2c(=O)c(C(=O)O)cn(C3CC3)c12` (stereo not drawn): 0.965.
Take `NC(=S)c1ccc[n+]([C@@H]2O[C@@H](COP(=O)([O-])OP(=O)(O)OC[C@H]3O[C@@H](n4cnc5c(N)ncnc54)C(OP(=O)(O)O)[C@H]3O)C(O)C2O)c1` (stereo partly drawn): the z-score is 0.57.
Turning to `Cc1ccc2c(c1)C(N1CCN(C)CC1)=Nc1cccnc1N2`, the z-score is 0.01.
Next, `NC(N)=N[C@@H](CCC(=O)O)C(=O)O`: 0.175; `N=S(=O)(O)Cc1noc2ccccc12`: 0.5.
For `O=C(O)CCC/C=C\C[C@@H]1[C@@H](/C=C/[C@H](O)C2Cc3ccccc3C2)[C@@H](F)C[C@@H]1O` the value was 0.805; for `N=C(N)c1ccc(OCCCCCOc2ccc(C(=N)N)cc2)cc1` (tested in a mixture with another compound), -1.29; for `NCCC1CCCC(CCN)N1` (stereo not drawn), 0.405.
Next, `Nc1ccn([C@@H]2O[C@H](CO)[C@@H](O)[C@@H]2O)c(=O)n1`: -0.93; `N=c1c[n+](N2CCOCC2)[n-]o1`: -0.02 and 0.005; `N=c1ccn2c(n1)OC1[C@@H](O)[C@@H](CO)O[C@H]12` (stereo partly drawn): -1.23.
For the compound `CCOC(=O)C12CC1/C(=N/O)c1ccccc1O2` (stereo not drawn), the z-score was 0.485.
Regarding `C#C[C@]1(O)CCC2C3C(C)CC4=C(CCC(=O)C4)C3CC[C@@]21C` (stereo partly drawn), the z-score is -0.655.
For `O=C(O)CCC(=O)N1CCCC1C(=O)O` (stereo not drawn) the value was 0.565; for `N.N.N.N.N.N.N.N.N.N.N.N.N.N.O.O.[Cl-].[Cl-].[Cl-].[Cl-].[Cl-].[Cl-].[Ru+4].[Ru+5].[Ru+5]`, -0.735.
Next, `NC[C@H]1O[C@@H](n2cnc3c(N)ncnc32)[C@H](O)[C@@H]1O`: 1.03.
Next, `CN(C)C(=O)/N=N/C(=O)N(C)C`: -1.03.
As to `N#C/C(=C\c1ccc(O)c(O)c1)C(=O)NCCCNC(=O)/C(C#N)=C/c1ccc(O)c(O)c1`, the z-score is -0.275.
For `CCC[C@@H]1C[C@@H](C(=O)N[C@@H]([C@H]2O[C@H](SC)[C@H](O)[C@@H](O)[C@@H]2O)[C@@H](C)O)N(C)C1` the value was 1.21; for `CC[C@@H]1Cc2cc(O)ccc2C2=C1c1ccc(O)cc1C[C@H]2CC`, -0.765; for `C[N+](C)(C)CCOP(=O)(O)OP(=O)([O-])OC[C@H]1O[C@@H](n2ccc(N)nc2=O)C(O)[C@H]1O` (stereo partly drawn), 0.115.
Next, `Nc1nc(SCc2ccc([N+](=O)[O-])cc2)c2ncn([C@@H]3O[C@H](CO)[C@H](O)C3O)c2n1` (stereo partly drawn): -0.085.
For `CC(=O)O[C@H]1CC2(C)[C@@H](C[C@@H](O)[C@H]3[C@@]4(C)CC[C@@H](O)[C@@H](C)[C@@H]4CC[C@@]32C)C1=C(CCC=C(C)C)C(=O)O` (stereo partly drawn) the value was 4.71 (active); for `NC(N)=[N+]1CCc2ccccc2C1`, -0.075.
